Assay results taken from PubChem BioAssay AID1159580 (chemical genetic matrix, 2015).
Hit rate of the full screen: of about 5,500 compounds, about 2,000 (36%) were called active. Another 18% or so got no clear call; they are omitted. Cut-off read from the data, not from the text of the source: active = normalized growth mostly below about 0.91 (no sharp cut-off); inconclusive = no clear call, values can overlap the other calls; inactive = mostly above about 0.92. The list shows a part of the results.

Assay: chemical genetic growth profiling, strain panel (AID 1159580);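 note: tested at 20 µM; growth read once vehicle control cultures reached saturation at 30 °C; 1 = growth at the plate median or of vehicle wells; lower values mean less growth of the strain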
Settings: growth OD
[1] = S. cerevisiae deletion strains, locus YDL101C, strain DUN1, hits give low values
[2] = S. cerevisiae deletion strains, locus YHR030C, strain SLT2, hits give low values

Measured: normalized growth

Clc1ccccc1-c1csc(-c2cccnc2)n1
inactive: S. cerevisiae deletion strains, locus YAR019C, strain CDC15, hits give low values 0.893 | S. cerevisiae deletion strains, locus YBL105C, strain PKC1, hits give low values 0.934 | S. cerevisiae deletion strains, locus YBR135W, strain CKS1, hits give low values 0.924 | S. cerevisiae deletion strains, locus YBR136W, strain MEC1, hits give low values 0.929 | S. cerevisiae deletion strains, locus YBR160W, strain CDC28, hits give low values 0.923 | S. cerevisiae deletion strains, locus YDL017W, strain CDC7, hits give low values 0.928 | S. cerevisiae deletion strains, locus YDL028C, strain MPS1, hits give low values 0.923 | S. cerevisiae deletion strains, locus YDL108W, strain KIN28, hits give low values 0.924 | S. cerevisiae deletion strains, locus YDL132W, strain cdc53, hits give low values 0.932 | S. cerevisiae deletion strains, locus YDL214C, strain PRR2, hits give low values 0.822 | S. cerevisiae deletion strains, locus YDR052C, strain DBF4, hits give low values 0.917 | S. cerevisiae deletion strains, locus YDR226W, strain ADK1, hits give low values 0.931 | S. cerevisiae deletion strains, locus YER123W, strain YCK3, hits give low values 0.673 | S. cerevisiae deletion strains, locus YFL009W, strain cdc4, hits give low values 0.932 | S. cerevisiae deletion strains, locus YFL029C, strain CAK1, hits give low values 0.889 | S. cerevisiae deletion strains, locus YFR003C, strain YPI1, hits give low values 0.93 | S. cerevisiae deletion strains, locus YFR019W, strain FAB1, hits give low values 0.783 | S. cerevisiae deletion strains, locus YFR028C, strain CDC14, hits give low values 0.939 | S. cerevisiae deletion strains, locus YGR052W, strain FMP48, hits give low values 0.769 | S. cerevisiae deletion strains, locus YGR092W, strain DBF2, hits give low values 0.541 | S. cerevisiae deletion strains, locus YHR079C, strain IRE1, hits give low values 0.636 | S. cerevisiae deletion strains, locus YHR082C, strain KSP1, hits give low values 0.894 | S. cerevisiae deletion strains, locus YHR205W, strain SCH9, hits give low values 0.758 | S. cerevisiae deletion strains, locus YIL147C, strain SLN1, hits give low values 0.922 | S. cerevisiae deletion strains, locus YJL128C, strain PBS2, hits give low values 0.926 | S. cerevisiae deletion strains, locus YJL157C, strain FAR1, hits give low values 0.773 | S. cerevisiae deletion strains, locus YJR016C, strain ILV3, hits give low values 0.902 | S. cerevisiae deletion strains, locus YJR066W, strain TOR1 (second series), hits give low values 0.686 | S. cerevisiae deletion strains, locus YJR066W, strain TOR1, hits give low values 0.67 | S. cerevisiae deletion strains, locus YKL048C, strain ELM1, hits give low values 0.968 | S. cerevisiae deletion strains, locus YKL067W, strain YNK1, hits give low values 0.866 | S. cerevisiae deletion strains, locus YKL101W, strain HSL1, hits give low values 0.9 | S. cerevisiae deletion strains, locus YLR133W, strain CKI1, hits give low values 0.842 | S. cerevisiae deletion strains, locus YLR403W, strain SFP1, hits give low values 0.662 | S. cerevisiae deletion strains, locus YML070W, strain DAK1, hits give low values 0.787 | S. cerevisiae deletion strains, locus YMR001C, strain CDC5, hits give low values 0.913 | S. cerevisiae deletion strains, locus YMR205C, strain PFK2 (second series), hits give low values 0.864 | S. cerevisiae deletion strains, locus YNL006W, strain LST8, hits give low values 0.913 | S. cerevisiae deletion strains, locus YNL020C, strain ARK1, hits give low values 0.838 | S. cerevisiae deletion strains, locus YNL161W, strain CBK1, hits give low values 0.919 | S. cerevisiae deletion strains, locus YNL183C, strain NPR1, hits give low values 0.829 | S. cerevisiae deletion strains, locus YNL222W, strain SSU72, hits give low values 0.916 | S. cerevisiae deletion strains, locus YNL307C, strain MCK1 (second series), hits give low values 0.82 | S. cerevisiae deletion strains, locus YOL078W, strain AVO1, hits give low values 0.89 | S. cerevisiae deletion strains, locus YOL136C, strain PFK27, hits give low values 0.819 | S. cerevisiae deletion strains, locus YOR061W, strain CKA2, hits give low values 0.896 | S. cerevisiae deletion strains, locus YOR231W, strain MKK1, hits give low values 0.756 | S. cerevisiae deletion strains, locus YPL209C, strain IPL1, hits give low values 0.909 | S. cerevisiae deletion strains, locus YPR025C, strain CCL1, hits give low values 0.915 | S. cerevisiae deletion strains, locus YPR106W, strain ISR1, hits give low values 0.932 | S. cerevisiae deletion strains, locus YPR111W, strain DBF20, hits give low values 0.938 | S. cerevisiae deletion strains, strain NNK1, hits give low values 0.932
active: [1] 0.913 | S. cerevisiae deletion strains, locus YDR054C, strain cdc34, hits give low values 0.848 | S. cerevisiae deletion strains, locus YDR477W, strain SNF1, hits give low values 0.649 | S. cerevisiae deletion strains, locus YER133W, strain GLC7, hits give low values 0.565 | S. cerevisiae deletion strains, locus YGR040W, strain KSS1, hits give low values 0.647 | [2] 0.591 | S. cerevisiae deletion strains, locus YJL095W, strain BCK1, hits give low values 0.247 | S. cerevisiae deletion strains, locus YKL193C, strain SDS22, hits give low values 0.88 | S. cerevisiae deletion strains, locus YKL203C, strain TOR2, hits give low values 0.572 | S. cerevisiae deletion strains, locus YLR113W, strain HOG1, hits give low values 0.694 | S. cerevisiae deletion strains, locus YMR277W, strain FCP1, hits give low values 0.869 | S. cerevisiae deletion strains, locus YNL207W, strain RIO2, hits give low values 0.86 | S. cerevisiae deletion strains, locus YOR119C, strain RIO1, hits give low values 0.609 | S. cerevisiae deletion strains, locus YOR329C, strain SCD5, hits give low values 0.902 | S. cerevisiae deletion strains, locus YPL031C, strain PHO85, hits give low values 0.566 | S. cerevisiae deletion strains, locus YPL153C, strain RAD53, hits give low values 0.563 | S. cerevisiae deletion strains, locus YPL204W, strain HRR25, hits give low values 0.553 | S. cerevisiae deletion strains, locus YPL256C, strain CLN2, hits give low values 0.774 | S. cerevisiae deletion strains, strain TSCII, hits give low values 0.874

COc1ccc(-c2nc(-c3ccc(-c4ccccc4)cc3)cs2)cc1
active: S. cerevisiae deletion strains, locus YDL134C, strain PPH21, hits give low values 0.87
inactive: S. cerevisiae deletion strains, locus YAL013W, strain DEP1, hits give low values 1.03 | S. cerevisiae deletion strains, locus YBR229C, strain ROT2, hits give low values 1.01 | [1] 1.03 | S. cerevisiae deletion strains, locus YDR150W, strain NUM1, hits give low values 1 | S. cerevisiae deletion strains, locus YEL061C, strain CIN8, hits give low values 0.979 | S. cerevisiae deletion strains, locus YGR078C, strain PAC10, hits give low values 1.02 | [2] 1.08 | S. cerevisiae deletion strains, locus YHR087W, strain rtc3, hits give low values 1 | S. cerevisiae deletion strains, locus YJL187C, strain SWE1, hits give low values 0.968 | S. cerevisiae deletion strains, locus YJR043C, strain POL32, hits give low values 1.03 | S. cerevisiae deletion strains, locus YJR075W, strain HOC1, hits give low values 1.02 | S. cerevisiae deletion strains, locus YKL190W, strain CNB1, hits give low values 0.995 | S. cerevisiae deletion strains, locus YLR039C, strain RIC1, hits give low values 1.02 | S. cerevisiae deletion strains, locus YLR058C, strain SHM2 (second series), hits give low values 1.02 | S. cerevisiae deletion strains, locus YLR085C, strain ARP6, hits give low values 1.02 | S. cerevisiae deletion strains, locus YLR262C, strain YPT6, hits give low values 1.09 | S. cerevisiae deletion strains, locus YML094W, strain GIM5, hits give low values 0.999 | S. cerevisiae deletion strains, locus YMR219W, strain ESC1, hits give low values 1.01 | S. cerevisiae deletion strains, locus YMR263W, strain SAP30, hits give low values 1.01 | S. cerevisiae deletion strains, locus YNL153C, strain GIM3, hits give low values 1.02 | S. cerevisiae deletion strains, locus YNL298W, strain CLA4 (second series), hits give low values 1.09 | S. cerevisiae deletion strains, locus YNL322C, strain KRE1, hits give low values 1.01 | S. cerevisiae deletion strains, locus YNR030W, strain Alg12, hits give low values 1.02 | S. cerevisiae deletion strains, locus YPL055C, strain LGE1, hits give low values 1.01 | S. cerevisiae deletion strains, locus YPL241C, strain CIN2, hits give low values 1 | S. cerevisiae deletion strains, locus YPR135W, strain CTF4, hits give low values 1.14 | S. cerevisiae strains, strain wild type, hits give low values 1
